This is part of a sample that, as a whole, favours compounds with a hit. Of some 83,000 tested, about 20% had one in any assay.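 Results are percent growth after 48 hours of single-concentration exposure. 100 means growth as in untreated cells, lower positive values show inhibition; negative values down to -100 show cell death.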 A number with no mark means an inactive call. Active and inactive are the calls of the source. Rule for the calls: active = growth percent below 10; inactive = the rest.

Test systems include SR leukemia; RPMI-8226 leukemia; OVCAR-8 ovarian; OVCAR-5 ovarian; OVCAR-4 ovarian; SK-OV-3 ovarian; IGROV1 ovarian; OVCAR-3 ovarian; HS 578T breast; NCI/ADR-RES ovarian; T-47D breast; BT-549 breast; MDA-MB-435 melanoma; SW-620 colon; MCF7 breast; HCT-116 colon; HCC-2998 colon; KM12 colon; MDA-MB-468 breast.
Common to all, as to test: NCI-60 one-dose screen, 48 h (100 = growth as untreated, 0 = no growth, -100 = all killed)
Holding throughout (conditions): 10 µM unless noted

`CN1CCN(C(=O)Oc2cc3c(c4ccccc24)[C@H](CCl)CN3C(=O)c2cc3cc(OCCCN4CCC4)ccc3[nH]2)[C@@H]2CSSC[C@H]21`: the growth in the assay on SR leukemia was 5.86% (active); in the assay with RPMI-8226 leukemia, -23.6% (active); in the assay on OVCAR-8 ovarian it was -32.4% (active); in the assay on OVCAR-5 ovarian it was -18.1% (active); with OVCAR-4 ovarian, 12.5%; with SK-OV-3 ovarian, -13.2% (active). Moreover, the growth with IGROV1 ovarian is 2.74% (active); with OVCAR-3 ovarian, 4.14% (active); with HS 578T breast, -12.2% (active); in the assay on NCI/ADR-RES ovarian it was -23.1% (active); in the assay on T-47D breast, -5.44% (active); in the assay on BT-549 breast it was -49.8% (active). Also, the growth with MDA-MB-435 melanoma is -36.2% (active); in the assay with SW-620 colon, 4.87% (active); in the assay on MCF7 breast it was -63.4% (active); in the assay on HCT-116 colon it was 1.54% (active); with HCC-2998 colon, -83.3% (active); with KM12 colon, -40.5% (active). Moreover, in the assay on MDA-MB-468 breast, the growth was -72.1% (active).

In the case of `COc1ccc(N=Nc2c(N)nn3c(-c4ccc(F)cc4)ccnc23)cc1`, the growth in the assay on SR leukemia is 3.18% (active); in the assay on RPMI-8226 leukemia, 95.5%; with OVCAR-8 ovarian, 73.1%; with OVCAR-5 ovarian, 80%; with OVCAR-4 ovarian, 26.1%; in the assay on SK-OV-3 ovarian, 113%. Further, the growth is 99.9% with IGROV1 ovarian; 79.6% with OVCAR-3 ovarian; 107% in the assay on HS 578T breast; 74.3% in the assay on NCI/ADR-RES ovarian; 61.1% in the assay with T-47D breast; 96.4% in the assay with BT-549 breast. Moreover, the growth with MDA-MB-435 melanoma was 56.2%; with SW-620 colon, 44.5%; in the assay on MCF7 breast it was 55.4%; in the assay with HCT-116 colon it was 71.4%; with HCC-2998 colon, 108%; with KM12 colon, 86.2%. For the same molecule, the growth in the assay on MDA-MB-468 breast was 44.2%.

As to `CC1CCc2c(sc3nc(SCC(=O)c4cccc([N+](=O)[O-])c4)n(-c4ccccc4)c(=O)c23)C1` (configuration not stated), the growth in the assay with SR leukemia was 49%; in the assay with RPMI-8226 leukemia, 84.1%; with OVCAR-8 ovarian it was 38.6%; in the assay with OVCAR-5 ovarian, 94.2%; with OVCAR-4 ovarian, 98%; in the assay on SK-OV-3 ovarian, 98.8%. Besides, the growth was 74.8% with IGROV1 ovarian; 111% with OVCAR-3 ovarian; 94.7% in the assay on HS 578T breast; 65% with NCI/ADR-RES ovarian; 86.8% in the assay with T-47D breast; 94.5% with BT-549 breast. For the same molecule, the growth in the assay on MDA-MB-435 melanoma is 90.8%; in the assay with SW-620 colon, 71.1%; in the assay with MCF7 breast, 86.5%; in the assay on HCT-116 colon it was 25%; in the assay with HCC-2998 colon, 105%; with KM12 colon, 93.5%. In the assay with MDA-MB-468 breast, the growth is 83%.

`Cc1ccc(NC(=O)N/N=C/c2c[nH]c3ccccc23)c(C)c1`: the growth in the assay with SR leukemia was 12.3%; in the assay on RPMI-8226 leukemia it was 9.67% (active); in the assay on OVCAR-8 ovarian, -23.7% (active); with OVCAR-5 ovarian it was 15.5%; with OVCAR-4 ovarian, 47.3%; with SK-OV-3 ovarian, 21.8%. Moreover, the growth is 22.3% with IGROV1 ovarian; -33.2% (active) with OVCAR-3 ovarian; 20.4% in the assay with HS 578T breast; 3.88% (active) in the assay with NCI/ADR-RES ovarian; 46.7% with T-47D breast; 17.2% with BT-549 breast. Moreover, the growth with MDA-MB-435 melanoma was -14.3% (active); in the assay on SW-620 colon, 24.8%; with MCF7 breast, 7.55% (active); in the assay on HCT-116 colon it was -15.3% (active); in the assay on HCC-2998 colon it was -11.2% (active); with KM12 colon, -25.5% (active). Besides, the growth in the assay on MDA-MB-468 breast was 3.12% (active).

Turning to `CN1C(=O)/C(=C/c2ccco2)S/C1=N/c1nccs1`, the growth with SR leukemia was 89.5%; in the assay on RPMI-8226 leukemia, 115%; in the assay with OVCAR-8 ovarian, 104%; with OVCAR-5 ovarian it was 110%; in the assay on OVCAR-4 ovarian, 97.8%; in the assay on SK-OV-3 ovarian it was 106%. The growth in the assay on IGROV1 ovarian is 106%; with OVCAR-3 ovarian, 114%; with HS 578T breast it was 111%; with NCI/ADR-RES ovarian it was 101%; in the assay with T-47D breast it was 65.9%; with BT-549 breast, 112%. The growth was 107% with MDA-MB-435 melanoma; 106% with SW-620 colon; 33.7% in the assay on MCF7 breast; 95.2% with HCT-116 colon; 107% in the assay on HCC-2998 colon; 98% in the assay with KM12 colon. The growth in the assay on MDA-MB-468 breast is -13.2% (active).

For `COc1nc(N)ncc1-c1ccc2ncnc(N3CCc4cc(F)c(Cl)cc43)c2c1`, the growth in the assay on SR leukemia was -11.2% (active); in the assay on RPMI-8226 leukemia, 14%; in the assay on OVCAR-8 ovarian, -24.1% (active); in the assay on OVCAR-5 ovarian, -2.67% (active); in the assay with OVCAR-4 ovarian, -84.5% (active); with SK-OV-3 ovarian it was -36.6% (active). The growth was -45.3% (active) in the assay with IGROV1 ovarian; -24.7% (active) with OVCAR-3 ovarian; 7.35% (active) in the assay on HS 578T breast; 18.9% in the assay on NCI/ADR-RES ovarian; -46.3% (active) in the assay on T-47D breast; 19.9% in the assay with BT-549 breast. Also, the growth with MDA-MB-435 melanoma was 68.2%; with SW-620 colon, 34.3%; in the assay on MCF7 breast, 29.8%; with HCT-116 colon, -8.98% (active); in the assay with HCC-2998 colon, 12.2%; with KM12 colon, 70%. Further, in the assay with MDA-MB-468 breast, the growth was -24.9% (active).

As to `COc1ccc(S(=O)(=O)Nc2ccc(-c3ccc4c(c3)NC(=O)/C4=C\c3ccc[nH]3)cc2)cc1OC`, the growth is 8.03% (active) in the assay on SR leukemia; 39.4% in the assay with RPMI-8226 leukemia; 1.66% (active) in the assay with OVCAR-8 ovarian; 18.5% with OVCAR-5 ovarian; 8.08% (active) with OVCAR-4 ovarian; 27.1% in the assay on SK-OV-3 ovarian. Moreover, the growth in the assay with IGROV1 ovarian was 29.3%; in the assay on OVCAR-3 ovarian, 57.2%; with HS 578T breast it was 23.4%; in the assay with NCI/ADR-RES ovarian it was 22.1%; in the assay on T-47D breast, -21% (active); in the assay with BT-549 breast, 13.3%. Besides, the growth with MDA-MB-435 melanoma is 22%; in the assay on SW-620 colon it was 16.1%; in the assay on MCF7 breast, -39% (active); in the assay with HCT-116 colon it was 19%; with HCC-2998 colon, 24.2%; in the assay on KM12 colon, 33.6%. Moreover, the growth in the assay with MDA-MB-468 breast was -56.2% (active).

Consider `Cc1ccc(N=Nc2c(N)nn3c(-c4cc5ccccc5oc4=O)ccnc23)cc1`, for which the growth is 75.7% with SR leukemia; 9.76% (active) in the assay with RPMI-8226 leukemia; 51.4% in the assay with OVCAR-8 ovarian; 54.6% with OVCAR-5 ovarian; 77.9% in the assay on OVCAR-4 ovarian; 99.9% with SK-OV-3 ovarian. The growth in the assay on IGROV1 ovarian was 32.4%; with OVCAR-3 ovarian, 37.4%; in the assay on HS 578T breast, 62.6%; in the assay with NCI/ADR-RES ovarian, 27%; in the assay on T-47D breast, 55.7%; with BT-549 breast it was 74.5%. Further, the growth with MDA-MB-435 melanoma was 55.9%; in the assay on SW-620 colon it was 30.7%; with MCF7 breast, 26.6%; in the assay on HCT-116 colon it was 11.1%; with HCC-2998 colon, -21.1% (active); in the assay with KM12 colon it was 31.3%. Also, in the assay with MDA-MB-468 breast, the growth is 14.9%.

(Values after PubChem BioAssay (NCI).)
